Sampled rows, rich in hits. Any-hit rate of the full collection: about 10%.
BAZ2B block: blocks human BAZ2B. Q9UIF8. AlphaScreen BAZ2B-H3K14Ac peptide displacement. Potency, µM (highest dose often 114 µM), usual class: inhibitors. 360,000 compounds, 4.4% hits; note: nearly all actives have a fitted effect of over 60% in size
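Inhibition is scored as reduced AlphaScreen emission. The BAZ2B/b-H3(5-23)K14Ac complex (50 nM each) in PBS pH 7.4, 0.01% Tween-20 meets compound (up to 110 uM) for 30 min at RT before bead addition.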
HP1b chromo inh: blocks HP1-beta chromodomain binding to methylated histone tails | 390,000 compounds, 0.56% hits | Potency, µM (doses to about 114 µM), hits mostly inhibitors | P83916 | AID 540317 | AlphaScreen HP1-beta / biotin-H3K9me3 peptide binding; note: nearly all actives have a fitted effect of over 70% in size
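HP1-beta protein (50 nM final) preincubated 30 min at room temperature with biotinylated H3(1-18)K9me3 peptide (50 nM) in PBS pH 7.4, 0.01% Tween-20, then compound added for 30 min. AlphaScreen streptavidin donor/nickel chelate acceptor beads (10 ug/mL final), 30 min dark, luminescence read.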
GLS inh: inhibitors of human glutaminase (GLS) | O94925 | GLS enzymatic activity, qHTS titration | Potency, µM (titrated, usually from 45.5 µM), most hits filed as inhibitors | 410,000 compounds, 0.21% hits
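Enzyme dispensed in phosphate buffer (45 mM, pH 8.2, 0.02% Tween-20), compounds pinned in, then 1 mM L-glutamine solution and the glutamate oxidase–HRP–Amplex Red mix added; fluorescence read immediately and again after 30 min at room temperature.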
JMJD2A Tudor inh: inhibitors of human JMJD2A Tudor domain; 390,000 compounds, 4.4% hits; Potency, µM (titrated, usually from 114 µM), actives largely listed as inhibitors; O75164; AlphaScreen JMJD2A-Tudor / H3K4me3 peptide binding; AID 504339; note: nearly all actives have a fitted effect of over 50% in size
G9a inh: blocks human histone lysine methyltransferase G9a; Potency, µM (doses to about 102 µM), hits mostly inhibitors; AID 504332; 350,000 compounds, 8.8% hits; G9a H3K9 monomethylation, AlphaScreen, 2 h; note: nearly all actives have a fitted effect of over 75% in size
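Signal arises when biotinylated H3K9 peptide, once monomethylated, bridges streptavidin donor and antibody-captured acceptor beads. Enzyme at 20 nM was preincubated 15 min with test compounds; peptide 500 nM and SAM 20 uM then reacted for 2 h.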
A number is an active result; 0 = inactive; ? = inconclusive; - = not tested or not shown; ! = repeats disagree; [ ] = dose if it differs, or a comment. Calls come from the whole dose curve; as a rule, active = well fitted curve in the direction sought with a large enough effect; inconclusive = small, poorly fitted or top-dose-only effect, or another doubt; inactive = no such curve, though single readings can be large; an effect the other way counts as inactive or inconclusive.

SMILES	BAZ2B block	HP1b chromo inh	GLS inh	JMJD2A Tudor inh	G9a inh
C[C@H]1CCC[C@@H](O)CCC/C=C/c2cc(O)cc(O)c2C(=O)O1	0	0	0	0	0
O=C1CC(N2CCC(n3c(=O)[nH]c4ccccc43)CC2)C(=O)N1c1ccc(F)cc1 (centres undefined)	0	0	0	0[11.4 µM]	?
COc1ccc(/C=C/C(=O)c2c(O)n(CCC3=CCCCC3)c(=O)[nH]c2=O)cc1	0	0	0	0	0
O=C1NC(=O)C(=Cc2ccc3c(c2)OCO3)C(=O)N1	0	-	-	-	50.1µM
COc1ccc(C2=NCC(=O)N(CC(=O)NCc3ccco3)c3sc4c(c32)CCCC4)cc1OC	0	0	0	0	16µM
C=CCn1c(O)c(C=NCCN2CCOCC2)c(=O)[nH]c1=S	0	0	0	0	?
Cc1ccccc1[N+](=O)[O-]	0	0	0	0	0[0.501 µM]
O=C(/C=C/c1ccc(Cl)cc1)NC(=S)N1C[C@H]2C[C@H](C1)c1cccc(=O)n1C2	0	0	0	0	18µM
CC(=O)c1cc(C#N)c(N2CCN(C)CC2)nc1C	0	0	0	0	?
N#C/C(=C/c1ccc(O)c(O)c1)C(N)=S	-	-	-	-	7.52µM
CN1/C(=C\C=Nc2ccccc2)C(C)(C)c2ccccc21	?	0	0	0	79.4µM
CC(C)OC(=O)c1c(N)n(Cc2ccco2)c2nc3ccccc3nc12	0	0	0	0	3.5µM
CC(=O)c1ccc2c(c1)C1C(Cl)C(Sc3ccccc3[N+](=O)[O-])CC1C(c1ccccc1)N2 (centres undefined)	44.7µM	0	0	44.7µM	10µM
CN(c1ccccc1)S(=O)(=O)c1ccc2ccccc2c1	0	0	0	0	0
O=C1CC2OCC=C3CN4CCC56c7cc([N+](=O)[O-])ccc7N1C5C2C3CC46 (centres undefined)	0	0	0	0	0
C[N+]1(C)CCc2cc3c(cc2[C@H]1[C@@H]1OC(=O)c2c1ccc1c2OCO1)OCO3	?	0	0	25µM!	22µM!
O=C1CC=C2C3CC4N(CCC45c4cc(O)c(O)cc4N1C25)CC3=CCBr (centres undefined)	-	?	0	3.5µM	-
COc1ccc(-c2n(-c3ccccn3)c3ccccc3[n+]2-c2ccccn2)cc1	0	0	0	0	3.2µM
Cc1cccc(C)c1NC(=O)CN1CCCC1=O	-	-	0	-	0
COc1ccc(/C=C/C(=O)NC(=S)N2C[C@H]3C[C@H](C2)c2cccc(=O)n2C3)cc1	0	0	0	0	?
O=C1NC(=O)C(=Cc2ccc(N3CCOCC3)cc2)C(=O)N1	0	0	0	0	44.7µM
CC(C)CNC(=O)c1c(N)n(Cc2ccco2)c2nc3ccccc3nc12	0	0	0	0	45µM
O=C1C2CCCN2C(c2cccnc2)N1c1nccs1 (centres undefined)	0	0	0	?	13µM
Oc1ccc2c3c1O[C@H]1c4[nH]c5c(c4C[C@@]4(O)[C@@H](C2)N(CC2CC2)CC[C@]314)C[C@@]1(O)[C@H]2Cc3ccc(O)c4c3[C@@]1(CCN2CC1CC1)[C@H]5O4	-	-	-	-	14.1µM
CN1C(=O)C(Cc2ccsc2)C(=O)N(C)C1=O	0	0	0	0	11µM
SMILES	BAZ2B block	HP1b chromo inh	GLS inh	JMJD2A Tudor inh	G9a inh
O=c1[nH]c(=S)n(Cc2ccco2)c(O)c1C=NCc1cccs1	5µM	?	0	?	3.5µM
O=C1NC(=O)C(CCc2ccncc2)(CCc2ccncc2)C(=O)N1Cc1ccc(F)cc1	0	0	0	0	-
COc1ccc(OC)c(C2C(C#N)=C(N)Oc3c2c(C)nn3-c2ccc(C)cc2)c1 (centres undefined)	50µM	?	0	0[11.4 µM]	25µM
Cc1ccc[n+](CC(O)Cn2c3ccccc3c3ccccc32)c1 (centres undefined)	0	0	0	0	0
COc1ccc(NP(=O)(Oc2cccc(C)c2)Oc2cccc(C)c2)cc1OC	?	0	0	?	0[12.7 µM]
Cc1ccc(/C=C2\C(=O)NC(=O)N(Cc3ccccc3Cl)C2=O)o1	32µM	0	0	0	13µM
CCCCN1CC(O)=C(c2nc3ccccc3s2)C1=N	0	?	0	0	0
CCOc1ccc(C2CC(c3c(O)n(C)c(=O)n(C)c3=O)=NN2)cc1 (centres undefined)	?	0	0	0	?
Cc1cc(C(=O)OCC(=O)Nc2cccc(F)c2)c(C)n1C1CC1	0	0	0	0	0[2.33 µM]
CCOCCSc1nc2c(c(-c3cccs3)c1C#N)CC/C2=C/c1cccs1	0	0	0	0	28.2µM
CCc1ccc(N2C(=O)NC(=O)/C(=C/c3ccsc3)C2=O)cc1	0	-	-	-	40µM
CN(C)N=O	0	0	0	0	0[0.501 µM]
CCOC(=O)[C@]12Cc3cc(Cl)ccc3[C@H]1N(Cc1ccccc1)C(=O)c1ccccc12	-	0	0	0	-
COc1ccc(Cn2c(N)c(C(=O)NCc3ccco3)c3nc4ccccc4nc32)cc1OC	0	0	0	0	?
CCN(CC)c1ccc(N=Cc2c(O)n(Cc3ccco3)c(=O)[nH]c2=O)cc1	0	0	0	0	-
Cc1cc(C)nc(NS(=O)(=O)c2ccc(N=Cc3c(O)n(C)c(=O)n(C)c3=O)cc2)n1	0	0	0	0	0
CC[C@H](CO)NC(=O)[C@H]1C=C2c3cccc4[nH]cc(c34)C[C@@H]2N(C)C1	-	-	-	-	7.9µM
c1ccc(CNC2CCCCCCC2)cc1 (tested in a mixture with another compound)	-	0	0	0	-
C=CCN1CC[C@]23c4c5ccc(O)c4OC2C(O)CC[C@@]3(O)[C@H]1C5 (some centres undefined)	-	0	0	0	-
c1ccc(Nc2ccc(Nc3ccccc3)cc2)cc1	28µM	?	0	20µM	0[0.501 µM]
CCCCCCCCCOc1ccc2[nH]cc(CCN)c2c1	35µM	-	-	-	16µM!
CC(Nc1cc(C)cc(C)c1)=[N+](C)CCNS(=O)(=O)c1ccc(Cl)cc1	0	0	0	?	8.91µM
O=C1C2CCCN2C(c2cccnc2)N1c1cccc(Cl)c1 (centres undefined)	0	0	0	0	0
N=c1c[n+](CC23CC4CC(CC(C4)C2)C3)[n-]o1	0	0	0	0	0[2.33 µM]
O=P(OCC(F)(F)C(F)F)(N1CCCCC1)N1CCCCC1	0	0	0	0	45µM
SMILES	BAZ2B block	HP1b chromo inh	GLS inh	JMJD2A Tudor inh	G9a inh
OCCNc1c2c(nc3ccccc13)CCCC2	0	0	0	0	0
O=Cc1cn(Cc2c(F)cccc2Cl)nc1-c1ccccc1	-	0	0	0	-
COc1cc(N2CCOCC2)ccc1C=C1C(=O)NC(=O)NC1=O	0	0	0	0	79.4µM
CCCCC(CC)COC(=O)CCCCC(=O)OCC(CC)CCCC (centres undefined)	0	0	0	0	0[0.501 µM]
COc1ccc(CCNC(=O)c2ccc3c(c2)CCN3S(=O)(=O)c2ccc(C)cc2)cc1OC	0	0	0	0	5µM
O=C(CNC(=O)c1ccccc1)NCC(=O)OCC(=O)c1ccc([N+](=O)[O-])cc1	0	0	0	0	8.91µM
O=C(NN=Cc1ccc(N(CCCl)CCCl)cc1)c1cccc([N+](=O)[O-])c1	-	0	0	0	-
NNCc1ccccc1	-	0	0	20µM	0[2.33 µM]
O=C1NC(=S)N(c2ccc(F)cc2)C(=O)/C1=C/c1ccco1	1.8µM	-	-	-	?
Cn1c(O)c(C=NC2CCN(Cc3ccccc3)CC2)c(=O)n(C)c1=O	0	0	0	0	0
CC[C@@H](CO)NC(=O)[C@@H]1C=C2c3cccc4[nH]cc(c34)C[C@H]2N(C)C1	-	0	0	0	14µM
C#C[C@@]1(O)CCC2C3CCC4=C/C(=N/OCC(=O)NC(C(=O)O)C(C)O)CC[C@]4(C)C3CC[C@@]21C (some centres undefined)	0	0	0	0	0[2.33 µM]

Source: PubChem BioAssay
